Results published in PubChem BioAssay AID435003 (Sanford-Burnham Center for Chemical Genomics, 2010).
About 1,700 (0.52%) of roughly 330,000 compounds were called active. Shown is part of a subset that was picked to be rich in actives. Unmarked numbers belong to inactive results. Cut-off read from the data, not from the text of the source: active = inhibition above about 50%; inactive = the rest.

assay: inhibitors of induced NF-kB luciferase reporter, primary screen, TCR NF-kB activation inhibitor project, cell-based, luminescence, uHTS (AID 435003); details: Jurkat, PMA/ionomycin-induced NF-kB luciferase reporter, at 4 µM, stronger effect = higher value

Row | SMILES | inhibition
1 | COc1ccc(CCNC(=O)/C(C#N)=C2\N=C(NC(=O)c3cccs3)c3ccccc32)cc1 | -17.6%
2 | O=C(c1c(F)cccc1Cl)N1CCN(S(=O)(=O)c2ccc3c(c2)OCCCO3)CC1 | -0.00048%
3 | CCCNC(=O)c1cnc(-c2ccccc2)nc1-c1ccccc1 | 17.2%
4 | COc1ccc(CNS(=O)(=O)c2ccc(-c3cnc(C4CC4)o3)cc2)cc1 | 18.4%
5 | Cc1c(/C=N/N2C(=O)C3C4C=CC(C4)C3C2=O)c2ccccc2n1C (configuration not stated) | -10.4%
6 | Cc1ccc(F)cc1S(=O)(=O)Nc1cccc(C(=O)N2CCCC(C(N)=O)C2)c1 (configuration not stated) | 12.4%
7 | CCOC(=O)c1cccc(NC(=O)C2CCN(c3ncnc4c3nc3n4CCCCC3)CC2)c1 | 12.1%
8 | CC(=O)NCC(=O)NC1CCCc2c1cnn2-c1ccccc1F (configuration not stated) | -8.3%
9 | COc1ccc2c(CC(=O)N3CCc4cc(OC)c(OC)cc4C3)coc2c1 | 15.9%
10 | COc1ccccc1C1CCN(c2ccc([N+](=O)[O-])cn2)CC1 | 1.45%
11 | O=C(CCNC(=O)c1ccc(Br)cc1)Nc1cccc(S(=O)(=O)N2CCCCC2)c1 | 51.4% (active)
12 | COc1ccc(N2CC(NS(=O)(=O)c3ccc4ccccc4c3)CC2=O)cc1 (configuration not stated) | 4%
13 | Cc1ccc(S(=O)(=O)Nc2ccc3ncccc3c2)cc1 | 16.8%
14 | Cc1onc(-c2ccc(Cl)cc2)c1-c1ccnn1S(=O)(=O)c1ccc(Cl)cc1 | 9.53%
15 | CC(=O)Nc1ccc(S(=O)(=O)NCC(=O)OCC(=O)c2ccc[nH]2)cc1 | 2.52%
16 | CCOc1ccc(C(=O)Nc2ccc(CN3CCOCC3)cc2)cc1Cl | -22.2%
17 | Cc1cc(-c2ccc(C)c(S(=O)(=O)NCCCN(Cc3ccccc3)C(C)C)c2)on1 | 9.13%
18 | CN(NC(=O)c1ccccc1F)c1nc(C(F)(F)F)nc2ccccc12 | 35.5%
19 | COc1ccc(-n2ncc3c2CC(C)(C)CC3NC(=O)CCc2c(C)noc2C)cc1 (configuration not stated) | 20%
20 | Cc1ccc(-n2ncc3c2CCCC3NC(=O)c2cnccn2)cc1C (configuration not stated) | -3.8%
21 | COc1ccccc1-n1nnnc1SCC(=O)NC(=O)Cc1ccccc1 | 4.18%
22 | CC(=O)Nc1ccc(Nc2cc(C)nc(Nc3ccc(NC(C)=O)cc3)n2)cc1 | -8.27%
23 | CCc1sc(C(=O)N2CCN(CC(=O)Nc3cccc(F)c3)CC2)cc1C | -11.7%
24 | CCCN(CC1CC1)C(=O)COC(=O)c1ccc(C)cc1O | -1.18%
25 | CSc1n[nH]c(=S)n1N | 8.75%

Row | SMILES | inhibition
26 | Cc1c(C)c2cc3c4c(oc3c(C)c2oc1=O)CCCC4 | -27.9%
27 | CCOC(=O)C1=C(C)Nc2nc3ccccc3n2C1c1cccs1 (configuration not stated) | 7.93%
28 | CC1(C)CC(N2CCN(C(c3ccccc3)c3ccccc3)CC2)=CC(=[N+]2CCCCC2)C1 | 83.2% (active)
29 | CN(C)C(CNC(=O)c1ccc(S(=O)(=O)NCc2ccco2)cc1)c1ccccc1 (configuration not stated) | -19.3%
30 | CC(C)n1cnc2c(Nc3cccc(Cl)c3)nc(N(CCO)CCCO)nc21 | -12%
31 | CCCOc1ccc(C2NC(=O)NC(c3ccccc3)=C2C(C)=O)cc1OCC (configuration not stated) | 2.86%
32 | COc1cccc(CN2CCNC(=O)C2CC(=O)N(C)CCc2ccccn2)c1 (configuration not stated) | -0.459%
33 | Cc1cc(N/N=C\c2ccc(Br)cc2)nc(-n2nc(C)cc2C)n1 | 27.2%
34 | COc1cc2c(cc1OC)CN(C(=O)c1ccc(S(=O)(=O)N3CCCCCC3)cc1)CC2 | 12.2%
35 | CCN1C(=O)/C(=C2\SC(N3CCCCC3)=NC2=O)c2ccccc21 | -33.7%
36 | COc1ccc(-n2nnc3c(=O)n(CC(=O)OCc4ccccc4)cnc32)cc1 | -2.47%
37 | COc1ccc(Nc2cc(C)nc(-n3nc(C)cc3C)n2)cc1 | 68.7% (active)
38 | O=C1CC[C@H](O)CCN1[C@H](CSc1ccc(Br)cc1)Cc1ccccc1 | -3.24%
39 | CC(C)Cc1cc(C(=O)Nc2cc(Br)ccc2O)no1 | -28.3%
40 | CCCc1nnc(SCC(=O)Nc2ccc(C(=O)OCC)cc2)o1 | -1.45%
41 | CC(=O)c1ccc(Oc2cc(C)nc(-n3nc(C)cc3C)n2)cc1 | 51.8% (active)
42 | N#CC1(C#N)C(C(=O)C23CC4CC(CC(C4)C2)C3)C12CCOCC2 (configuration not stated) | 3.42%
43 | CC(N)C12CC3CC(CC(O)(C3)C1)C2 (configuration not stated) | 6.68%
44 | CCc1nc(Nc2ccc(NC(C)=O)cc2)c2oc3ccccc3c2n1 | -24.7%
45 | CCN(CC)CCn1cnc2c1c(=O)[nH]c(=O)n2Cc1ccccc1 | -2.97%
46 | COc1ccc(-c2cc(C(F)(F)F)n3nc(C(=O)N4CCOCC4)c(Cl)c3n2)cc1 | -15.4%
47 | Clc1cccc(Cl)c1OCCOCCNCc1ccccc1 | 61.5% (active)
48 | Cn1nccc1C(=O)NC1CCCc2c1cnn2-c1ccc(F)cc1F (configuration not stated) | 71% (active)
49 | O=C(Nc1ccccc1C(=O)N1CCOCC1)c1ccc(CSc2ccccc2)cc1 | -0.886%
50 | N=c1c2c(-c3ccccc3)c(-c3ccccc3)n(Cc3ccccc3)c2ncn1CCCO | 58.6% (active)

Row | SMILES | inhibition
51 | CC[n+]1c(C)n(-c2ccccc2)c2ccc(NC(C)=O)cc21 | 35.7%
52 | N#Cc1ccccc1S(=O)(=O)N1CCN(C(=O)c2cc(-c3ccccc3)nn2-c2ccccc2)CC1 | 2.19%
53 | COc1ccc(Br)cc1/C=N/NC(=O)c1cccc(S(=O)(=O)N2CCOCC2)c1 | 5.13%
54 | COc1ccc(Br)cc1S(=O)(=O)N1CCN=C1C | -11.9%
55 | COc1ccc(NC(=O)C/C(C)=N/NC(=O)c2cnccn2)cc1Cl | -12.8%
56 | CC1CN(C2CCN(C(=O)COc3ccccc3)CC2)CC(C)O1 (configuration not stated) | -5.33%
57 | Cc1ccc(-n2c(SCC(=O)NCc3ccc4c(c3)OCO4)nnc2-c2cccnc2)c(C)c1 | -1.23%
58 | Cc1cc(C(=O)COc2ccc(Br)cc2F)c(C)n1C1CC1 | -9.16%
59 | Cc1ccc(CN2CCN(Cc3ccc(OCCO)cc3)CC2CCO)o1 (configuration not stated) | 3.63%
60 | O=C(N/N=C/c1ccc(O)c(O)c1)C1c2ccccc2Oc2ccccc21 | 2.58%
61 | COc1ccc(NC(=O)C(CC(C)C)NS(=O)(=O)c2ccc3c(c2)CCN3C(C)=O)cc1OC (configuration not stated) | -14%
62 | O=C1C=C(c2ccc(Cl)cc2)C(=O)N1Nc1ccccc1 | 13.6%
63 | N/C(=N\OC(=O)N1c2ccccc2Sc2ccccc21)c1ccc(Br)cc1 | 77% (active)
64 | COc1cc2c(cc1OC)CN(C(=O)c1cc(=O)c3ccccc3o1)CC2 | 50.7% (active)
65 | C=C(C)C(=O)O[C@H]1C/C(C)=C\C(=O)/C=C(\C)[C@H](O)[C@@H]2OC(=O)C(=C)[C@@H]21 | 76.7% (active)
66 | Oc1cccc(/C=N/Nc2ccc(Cl)nn2)c1O | 54.9% (active)
67 | CCOc1ccc2[nH]c3nc(SCC(=O)NC4CCCC4)nnc3c2c1 | 59% (active)
68 | CS(=O)(=O)N1CCN(C(=O)c2cc3ccccc3oc2=O)CC1 | 2.45%
69 | COc1ccc(OC)c(CCNC(=O)CCn2ccc3cc(S(=O)(=O)N4CCCC4)ccc32)c1 | 4.04%
70 | CC(=O)Nc1ccc(NC(=O)C2CCCN(S(=O)(=O)c3ccc(Cl)cc3)C2)cc1 (configuration not stated) | -4.31%
71 | COc1cc(NS(=O)(=O)c2ccc3ccccc3c2)c2ncccc2c1 | 66% (active)
72 | CCN(CC(=O)Nc1ccc(OC)cc1)C(=O)CSCc1ccc(C)cc1 | -16.5%
73 | CCOC(=O)[C@H]1[C@H]2COc3ccc(OC)cc3[C@@H]2N2C(=O)c3ccc(F)cc3NC(=O)[C@@]12C | -10.9%
74 | CCOc1ccc(N=C2NC(=O)S/C2=C\c2ccc(O)cc2)cc1 | 11.9%
75 | CC1(C)CC(CCC(=O)Nc2ccccc2Cl)C(=O)O1 (configuration not stated) | 5.25%

Row | SMILES | inhibition
76 | CCN1/C(=C\c2ccc3ccccc3[n+]2CC)Sc2cc(C)ccc21 | 90.1% (active)
77 | O=C(NC(Nc1nc2ccc([N+](=O)[O-])cc2s1)(C(F)(F)F)C(F)(F)F)c1ccccc1 | 72.3% (active)
78 | O=C(CSc1ncnc2scc(-c3ccccc3)c12)NCc1ccc2c(c1)OCO2 | 1.29%
79 | CCOCCCn1c(NN)nc2ccccc2c1=O | -7.49%
80 | O=C(c1ccc(OC2CCN(C(=O)c3cccnc3)CC2)cc1)N1CCCCCC1 | -2.83%
81 | Oc1ccccc1CN1CCN(C(c2ccccc2)c2ccccc2)CC1 | -10.4%
82 | COC(=O)Cc1[nH]n(-c2nc3ccccc3s2)c(=O)c1C(C)=Nc1ccc(OC)cc1 | 60.8% (active)
83 | Cn1ccc(=Nc2ccc(NC(=O)c3ccc(N=c4ccn(C)c5ccc([N+](=O)[O-])cc45)cc3)cc2)cc1 | 51.3% (active)
84 | CC(=O)c1ccc(N2CCN(C(=O)C3CCN(S(=O)(=O)c4ccc5c(c4)CC(C)N5C(=O)C4CC4)CC3)CC2)cc1 (configuration not stated) | -3.75%
85 | COc1ccc(/C=N/NC(=O)C(C)N(c2ccc(OC)cc2)S(C)(=O)=O)cc1 (configuration not stated) | 13.9%
86 | Cc1ccc2nsnc2c1NC(=O)c1ccccc1[N+](=O)[O-] | 10.9%
87 | CC1(C)CN(c2ccc(-c3ccnc4ncnn34)cc2)C1=O | -3.78%
88 | COC(=O)C1=NNC2(c3ccc(C)cc3)C(=O)N(c3cccc(C)c3C)C(=O)C12 (configuration not stated) | -13.7%
89 | CCOC(=O)c1ccc(NC(=O)Cn2cnc3cc(C)c(C)cc32)cc1 | 66.1% (active)
90 | Cc1c(Nc2nc3ccccc3nc2NS(=O)(=O)c2cccs2)c(=O)n(-c2ccccc2)n1C | -0.383%
91 | CC(C)Oc1ccc(C(=O)NC(C)(C)CO)cc1 | -5.78%
92 | O=C(NCC#CCSc1nnc(-c2cccc3ccccc23)o1)c1cccs1 | 51.4% (active)
93 | C/C(=C(\C#N)C(=O)NCCCN1CCOCC1)N(C)C | -10.8%
94 | O=[N+]([O-])c1ccccc1S(=O)(=O)Nc1cccc2cccnc12 | 70.3% (active)
95 | O=C(Nc1ccccc1Cl)/C(Cl)=C(\Cl)S(=O)c1ccccc1 (configuration not stated) | 100% (active)
96 | O=C(Nc1ccc(CSc2ccccc2)cc1)c1ccc(CN2CCOCC2)cc1 | 69% (active)
97 | Cc1ccc(S(=O)(=O)N2CCCCC2)cc1NC(=O)CCNC(=O)c1ccccc1 | 1.31%
